This is an account of results in the supplement of paper PMC3334620.

Whole data set: some 33,000 sequences, median “E-score (-0.5 to 0.5)” near -0.015, cut for the highest 2% near 0.3. The sample as a whole holds a higher share of the highest values than the screen did.

The target in the test is T1, Abf1 (UniProt P14164).
T1 sequence: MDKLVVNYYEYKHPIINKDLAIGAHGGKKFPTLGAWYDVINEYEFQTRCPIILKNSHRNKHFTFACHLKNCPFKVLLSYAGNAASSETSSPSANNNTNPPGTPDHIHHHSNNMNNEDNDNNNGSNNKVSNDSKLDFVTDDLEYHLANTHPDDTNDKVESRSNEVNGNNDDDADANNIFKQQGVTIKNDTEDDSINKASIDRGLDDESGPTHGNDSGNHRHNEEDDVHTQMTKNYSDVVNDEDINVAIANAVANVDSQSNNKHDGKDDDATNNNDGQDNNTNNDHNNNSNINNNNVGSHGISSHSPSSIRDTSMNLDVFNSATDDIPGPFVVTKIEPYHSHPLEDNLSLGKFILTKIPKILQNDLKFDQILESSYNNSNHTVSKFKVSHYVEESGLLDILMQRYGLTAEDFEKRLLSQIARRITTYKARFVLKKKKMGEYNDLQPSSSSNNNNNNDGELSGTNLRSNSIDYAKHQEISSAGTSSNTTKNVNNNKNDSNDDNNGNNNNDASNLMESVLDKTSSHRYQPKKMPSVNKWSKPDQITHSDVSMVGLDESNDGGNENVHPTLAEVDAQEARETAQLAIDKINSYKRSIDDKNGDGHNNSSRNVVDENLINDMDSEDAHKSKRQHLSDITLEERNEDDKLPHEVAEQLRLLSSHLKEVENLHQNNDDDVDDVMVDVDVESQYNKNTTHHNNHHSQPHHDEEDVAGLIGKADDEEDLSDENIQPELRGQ
In words: PBM E-score (8-mer binding enrichment) (E-score (-0.5 to 0.5)); higher = stronger / more preferred TF binding. The note with it: protein concentration: 200 nM; construct: GST-full length. How it is done: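 Universal 'all 10-mer' protein binding microarrays (Agilent AMADID 015681) probed with GST-tagged S. cerevisiae TFs (full-length or DBD) made by in vitro transcription/translation (PURExpress), about 100-200 nM. Bound TF was detected with fluorescent anti-GST. Each ungapped 8-mer (which stands for itself and its reverse complement) is scored by the PBM enrichment score (E-score), a modified Wilcoxon-Mann-Whitney statistic from -0.5 to +0.5, computed with the Universal PBM Analysis Suite. Scale: above 0.35 generally sequence-specific binding.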
With CTAGGAGA, the “PBM E-score” value is -0.236.

AGCCGTAA: the “PBM E-score” value was determined as 0.193.

Take GGTATTGA: the “PBM E-score” value is 0.00996.

Turning to ATCAGGAC, the “PBM E-score” value came out at 0.103.

Regarding AACACTAC, the “PBM E-score” value is -0.0369.

CGACATTA: the “PBM E-score” value amounted to 0.317.

Take ACACTGGG: the “PBM E-score” value is -0.134.

Consider AACGGTGA, for which the “PBM E-score” value was found to be 0.135.

Turning to ACCGTAGG, the “PBM E-score” value was 0.0666.

In the case of TATTACGA, the “PBM E-score” value was 0.311.

For the sequence GTGACATA, the “PBM E-score” value is 0.43.

For AATCACCA, the “PBM E-score” value turned out to be 0.24.

Take CTACGAAG: the “PBM E-score” value stood at 0.215.

In the case of AGTGACAC, the “PBM E-score” value was 0.382.

On to ACGAAGTG, for which the “PBM E-score” value amounted to 0.301.

As for AATACGAC, the “PBM E-score” value was found to be 0.278.

In the case of ACATCTAA, the “PBM E-score” value came out at -0.0374.

In the case of GCTGATCA, the “PBM E-score” value amounted to 0.139.

Regarding ACTGAAGT, the “PBM E-score” value was -0.0998.

AGTGTCAT: the “PBM E-score” value stood at 0.21.

In the case of GGACGAAC, the “PBM E-score” value is 0.323.

Turning to AAATTGGC, the “PBM E-score” value was found to be -0.0692.

With ACGATCGC, the “PBM E-score” value is 0.265.

Consider ATCACTCA, for which the “PBM E-score” value worked out at 0.369.

As to ATGGCGAG, the “PBM E-score” value amounted to 0.0386.

Take ATATAAAG: the “PBM E-score” value was found to be 0.146.

As for AGGACCCC, the “PBM E-score” value was found to be -0.0335.

Regarding CGTGTGAC, the “PBM E-score” value was 0.11.

Consider CGATATGA, for which the “PBM E-score” value was 0.161.

For CAACGTAA, the “PBM E-score” value worked out at -0.0145.

Regarding AGGCGGTC, the “PBM E-score” value was -0.166.

For the sequence GGTGACAC, the “PBM E-score” value stood at 0.238.

With CAGTGAGC, the “PBM E-score” value is -0.118.

For the sequence TAATATAA, the “PBM E-score” value came to 0.196.

Take AACTTAGC: the “PBM E-score” value turned out to be 0.0723.

Consider ATTTTCCG, for which the “PBM E-score” value is 0.1.

For the sequence TAGTGAGA, the “PBM E-score” value is 0.0964.

Regarding AAAATGAG, the “PBM E-score” value turned out to be 0.0916.

In the case of CCGTACTA, the “PBM E-score” value came out at 0.338.

For the sequence CCGAAGGA, the “PBM E-score” value came to -0.29.

As for CAATGACA, the “PBM E-score” value is 0.214.

Turning to AAGTGATC, the “PBM E-score” value worked out at 0.41.

As for ATAAATTG, the “PBM E-score” value came out at 0.115.

AGTGATAA: the “PBM E-score” value is 0.445.

Take ACTTCGTC: the “PBM E-score” value was 0.227.

ACAACCGG: the “PBM E-score” value was 0.0327.

Consider ATTCTATC, for which the “PBM E-score” value stood at 0.127.

Turning to AGAGGGTC, the “PBM E-score” value was -0.274.

For ACGTACAG, the “PBM E-score” value is -0.0233.

Take AATTCGGA: the “PBM E-score” value was 0.029.

On to GGCACGAA, for which the “PBM E-score” value is 0.103.

ATAGATCA: the “PBM E-score” value worked out at 0.267.

As for AATGAGAT, the “PBM E-score” value was 0.148.

Take GGTGACTA: the “PBM E-score” value was 0.149.

For the sequence AGACGGCC, the “PBM E-score” value turned out to be -0.0278.

As to GGACGACC, the “PBM E-score” value is 0.0608.

As for CATACGAG, the “PBM E-score” value stood at 0.171.

For the sequence CCACGGCG, the “PBM E-score” value was 0.142.

Consider GATATAAC, for which the “PBM E-score” value amounted to 0.307.

In the case of ACCGTACA, the “PBM E-score” value worked out at 0.327.

In the case of AGACACGA, the “PBM E-score” value is 0.083.

For the sequence CGATTCAC, the “PBM E-score” value amounted to 0.192.

In the case of AAAGTGCG, the “PBM E-score” value is -0.105.

Take CGGCCTAA: the “PBM E-score” value was -0.0583.

Take TCCGTAGA: the “PBM E-score” value is 0.143.

As to CCTGCGTC, the “PBM E-score” value was determined as -0.22.

On to TGTGACAA, for which the “PBM E-score” value was 0.221.

TACGAACA: the “PBM E-score” value worked out at 0.351.

On to AACGAAAC, for which the “PBM E-score” value was 0.101.

ATGACACC: the “PBM E-score” value was 0.187.

With AACGAAGA, the “PBM E-score” value was 0.188.

With AAGGAACA, the “PBM E-score” value was -0.0655.

Take ACATCATA: the “PBM E-score” value was 0.169.

AATCTGCA: the “PBM E-score” value was -0.185.

Regarding CCGTGCAC, the “PBM E-score” value turned out to be 0.31.

With ATGACAAA, the “PBM E-score” value came to 0.338.

For ATGATCAA, the “PBM E-score” value was 0.273.

As for TACCAGTA, the “PBM E-score” value was determined as 0.0685.

Consider CCGACAAA, for which the “PBM E-score” value came to -0.0368.

In the case of TAAACTCA, the “PBM E-score” value came out at -0.0231.

As to CACGAGAG, the “PBM E-score” value was determined as 0.0678.

Turning to CACGAAAA, the “PBM E-score” value was found to be 0.31.

In the case of TAATTGGA, the “PBM E-score” value is 0.141.

Regarding AAGGACCG, the “PBM E-score” value came to -0.16.

As for AAATGATA, the “PBM E-score” value amounted to 0.409.

Consider AGCCGTAC, for which the “PBM E-score” value was determined as 0.238.
